According to PubChem BioAssay AID1210 (NMMLSC, 2008):
Activity calls are given as the source filed them.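 The calls were made as follows: active = blocks over 70% of labeled estradiol binding at 10 µM, or over a set limit at 100 nM; inactive = the rest.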

Biological target: Estrogen receptor beta (Homo sapiens) (UniProt Q92731)
Assay: ERbeta ligand binders by competition, primary screen, cell-based, Cos7 ERbeta-GFP, flow cytometry (AID 1210);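 also: 0% = DMSO vehicle wells and 100% = complete loss of labeled estradiol signal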
Details: fluorescent estrogen binding, stronger effect = higher value
[1] = ligand binding inhibition, at 0.1 µM

Estrogen receptor beta (Homo sapiens), sequence (Q92731 whole entry, looked up): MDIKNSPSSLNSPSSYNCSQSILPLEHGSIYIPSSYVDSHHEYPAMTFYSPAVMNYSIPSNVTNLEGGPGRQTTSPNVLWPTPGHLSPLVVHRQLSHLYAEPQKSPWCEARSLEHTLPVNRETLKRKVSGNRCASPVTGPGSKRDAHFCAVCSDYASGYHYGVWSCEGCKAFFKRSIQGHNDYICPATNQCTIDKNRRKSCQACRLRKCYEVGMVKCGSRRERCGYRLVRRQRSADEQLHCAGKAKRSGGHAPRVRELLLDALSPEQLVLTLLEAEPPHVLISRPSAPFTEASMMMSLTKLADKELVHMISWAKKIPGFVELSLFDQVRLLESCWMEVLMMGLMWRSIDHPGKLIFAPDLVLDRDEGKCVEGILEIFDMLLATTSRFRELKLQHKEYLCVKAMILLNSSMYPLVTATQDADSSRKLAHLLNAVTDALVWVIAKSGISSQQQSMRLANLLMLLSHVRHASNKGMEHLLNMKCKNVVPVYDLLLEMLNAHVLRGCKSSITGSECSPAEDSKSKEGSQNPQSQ

Row | Compound | inhibition (at 10 µM) | inhibition [1]
1 | Nc1ccc(-c2nc3ccc([N+](=O)[O-])cc3[nH]2)cc1 | 61% (inactive) | 
2 | CN(C)S(=O)(=O)N(CC(=O)N(Cc1ccccc1)Cc1ccccc1)c1ccccc1 | 66% (inactive) | 
3 | O=c1cc(-c2ccc(O)c(-c3c(O)cc(O)c4c(=O)cc(-c5ccc(O)cc5)oc34)c2)oc2cc(O)cc(O)c12 | 76% (active) | 
4 | Cc1nc2cc(-c3ccsc3-n3c(C)ccc3C)[nH]n2c(=O)c1Cl | 47% (inactive) | 
5 | O=C1CC(c2ccncc2)c2cc3c(cc2N1)OCCO3 (stereo not drawn) | 14% (inactive) | 
6 | COc1ccc2c(c1)c(=O)oc1cc3oc(C)c(C)c3cc12 | 24% (inactive) | 
7 | CC1=CC(C)C2(CO)COC(c3ccccc3O)C1C2C (stereo not drawn) | 66% (inactive) | 
8 | COc1nnc(-c2ccc(C(=O)N3C[C@@H]4C[C@H](C3)c3cccc(=O)n3C4)cc2)c2ccccc12 | 34% (inactive) | 
9 | CC1(C)CC(=O)c2cn(-c3ccc(Cl)cc3)c(=N)c(C#N)c2C1 | 12% (inactive) | 
10 | CCCOc1cc2oc(=O)c3c(c2cc1CC)CCCC3 | 20% (inactive) | 
11 | COc1ccccc1C(=O)Nc1nc(-c2cccs2)c(NC(C)=O)s1 | 40% (inactive) | 
12 | O=C(OC1CCCCC1)c1ccc2c(c1)C1C=CCC1C(C(=O)O)N2 (stereo not drawn) | 7% (inactive) | 
13 | Nc1nc2c(s1)CCc1c-2cnn1-c1ccccc1 | 50% (inactive) | 
14 | Cc1noc(C)c1CSCC(=O)OCC(=O)Nc1sccc1C#N | 5% (inactive) | 
15 | COc1ccccc1C1Nc2c(C(=O)O)cccc2C2C3CCC(C3)C12 (stereo not drawn) | 21% (inactive) | 
16 | CCNC(=O)N1c2ccc(OCC)cc2C(C)=CC1(C)C | 15% (inactive) | 
17 | CC12CCCCC1(O)[N+](=O)C1=C(CCCC1)N2[O-] (stereo not drawn) | 0% (inactive) | 
18 | O=c1oc2cc(O)ccc2c2c1CCCC2 | 12% (inactive) | 
19 | c1coc(C2Nc3ccccc3C3OCCC23)c1 (stereo not drawn) | 0% (inactive) | 
20 | Cc1c(Cc2ccccc2)c(=O)n2c([nH]c3ccccc32)c1C#N | 9% (inactive) | 
21 | CCCNC(=O)c1ccc2c(c1)C1C3CCC(C3)C1C(c1ccccc1)N2 (stereo not drawn) | 54% (inactive) | 
22 | O=C(NC1CC1)c1ccc2c(c1)C1C3CCC(C3)C1C(c1ccccc1)N2 (stereo not drawn) | 0% (inactive) | 
23 | N#Cc1c2c(c(=O)n3c1[nH]c1ccccc13)CCCC2 | 13% (inactive) | 

Row | Compound | inhibition (at 10 µM) | inhibition [1]
24 | O=C(O)c1ccc2c(c1)C1C=CCC1C(c1cccc([N+](=O)[O-])c1)N2 (stereo not drawn) | 33% (inactive) | 
25 | Cn1c(SCC(=O)N2c3ccccc3CCc3ccccc32)nnc1-c1cc2ccccc2cc1O | 19% (inactive) | 
26 | COC(=O)c1ccc(-c2n[nH]c(=O)c3ccccc23)cc1 | 32% (inactive) | 
27 | CCCCCCc1cc2c3c(c(=O)oc2cc1OCC(N)=O)CCC3 | 12% (inactive) | 
28 | COc1cc([N+](=O)[O-])cc2c1NC(c1ccccc1)C1CC=CC21 (stereo not drawn) | 10% (inactive) | 
29 | Cc1ccc(-c2n[nH]c(=S)n2/N=C/C=C/c2ccccc2[N+](=O)[O-])cc1 | 53% (inactive) | 
30 | COc1cccc2c1NC(C(=O)O)C1CC=CC21 (stereo not drawn) | 15% (inactive) | 
31 | CC1(C)Cc2[nH]c3ccccc3c2C(C)(C)N1 | 16% (inactive) | 
32 | Cn1c(C(=O)Nc2ccc3c(c2)OCO3)cc2c(=O)n(C)c3ccccc3c21 | 42% (inactive) | 
33 | O=c1oc2c(O)c(O)cc3c(=O)oc4c(O)c(O)cc1c4c23 | 13% (inactive) | 
34 | COc1ccc(-n2c(SCC(=O)Nc3nccs3)nc3sc4c(c3c2=O)CCN(C)C4)cc1 | 41% (inactive) | 
35 | O=C(O)c1ccc2c(c1)-c1nc3ccccc3n1C2=O | 0% (inactive) | 
36 | CCOc1ccccc1-n1nnnc1SCC(=O)NC(=O)NCc1ccco1 | 32% (inactive) | 
37 | COc1ccc(NS(=O)(=O)c2ccc3c(c2)[C@H]2C=CC[C@H]2[C@@H](c2ccc(C(=O)O)cc2)N3)cc1 | 88% (active) | 
38 | CC(C)C1CC(CCNCc2ccc3c(c2)OCO3)(c2ccccc2)CCO1 (stereo not drawn) | 45% (inactive) | 
39 | CCCCc1cc2c(=O)c(-c3ccccn3)coc2cc1O | 18% (inactive) | 
40 | Cc1cc(C)c2c(c1)NC(c1cc3c(cc1Br)OCO3)C1CC=CC21 (stereo not drawn) | 42% (inactive) | 46%
41 | COCCNC(=O)c1c(N)n(/N=C/c2cccs2)c2nc3ccccc3nc12 | 29% (inactive) | 32%
42 | O=S(=O)(Nc1ncnc2sc3c(c12)CCC3)c1ccc2ccccc2c1 | 12% (inactive) | 31%
43 | O=C1NC(c2ccc(Br)cc2)Nc2sc3c(c21)CCC3 (stereo not drawn) | 54% (inactive) | 50%
44 | ON=C1/C(=N\O)CC2(C/C1=N/O)OCCO2 | 28% (inactive) | 31%
45 | C/C=C/COC(=O)c1[nH]c2c(c1C)C(=O)CC(c1ccco1)C2 (stereo not drawn) | 53% (inactive) | 11%
46 | CCc1ccc(NC(=O)c2noc3c2CCC3)cc1 | 8% (inactive) | 22%

Row | Compound | inhibition (at 10 µM) | inhibition [1]
47 | O=c1nc2s/c(=C\c3ccco3)c(=O)n2nc1Cc1ccc(F)cc1 | 16% (inactive) | 35%
48 | O=C1C2C3C=CC(C3)C2C(=O)N1c1cccc2cccnc12 (stereo not drawn) | 55% (inactive) | 51%
49 | COc1cccc(NC(=O)CSc2nc3ccccc3c3nc4ccccc4n23)c1 | 31% (inactive) | 18%
50 | O=C(Cc1cccs1)Nc1ccc(S(=O)(=O)Nc2ncccn2)cc1 | 62% (inactive) | 1%
51 | CCOC(=O)C1=C(C)NC(=O)NC1c1ccco1 (stereo not drawn) | 11% (inactive) | 15%
52 | COc1ccccc1/C=c1\sc2nc(-c3ccco3)nn2c1=O | 60% (inactive) | 21%
53 | COC(=O)c1ccc2c(=O)n(CC3CCCO3)c(SCC(=O)Nc3ccccc3Cl)nc2c1 (stereo not drawn) | 65% (inactive) | 4%
54 | O=C(COC(=O)CCC(=O)c1cccs1)NCc1ccco1 | 54% (inactive) | 12%
55 | CCOC(=O)c1cc2c(c(CSc3nc4ccccc4c(=O)n3Cc3ccco3)c1)OCOC2 | 67% (inactive) | 4%
56 | CCC1(CC)NC(=O)N(CC(=O)Nc2sc3c(c2C(N)=O)CCC3)C1=O | 16% (inactive) | 5%
57 | O=C(Nc1ccc2oc(-c3ccc4ccccc4c3)nc2c1)c1cccs1 | 42% (inactive) | 36%
58 | CCOC(=O)N1CCN(S(=O)(=O)c2ccc(C(=O)Nc3nc4ccc(F)cc4s3)cc2)CC1 | 69% (inactive) | 39%
59 | O=C(Cc1cccs1)Nc1nnc(Cc2ccccc2)s1 | 18% (inactive) | 29%
60 | Cc1ccc(N=Cc2ccc(O)cc2O)cc1F | 34% (inactive) | 15%
61 | CCCN(CCC)S(=O)(=O)c1ccc(NC(=O)Cc2cccs2)cc1 | 46% (inactive) | 20%
62 | COc1cc(C(Nc2ccccn2)c2ccc3ccc(C)nc3c2O)cc(OC)c1O (stereo not drawn) | 0% (inactive) | 20%
63 | CCn1c(=NC(=O)c2ccc(N3C(=O)CCC3=O)cc2)sc2c(OC)ccc(OC)c21 | 64% (inactive) | 57%
64 | COc1cc(NC(=O)c2cccs2)c(C(=O)OCC(=O)NC(=O)NCc2ccccc2)cc1OC | 8% (inactive) | 17%
65 | O=C1OC(c2ccc(O)cc2)(c2ccc(O)cc2)c2ccccc21 | 51% (inactive) | 11%
66 | Cc1ccc(S(=O)(=O)Cc2ccc(C(=O)N3CCN(Cc4ccccc4)CC3)o2)cc1 | 37% (inactive) | 18%
67 | CCn1c(SCC(=O)N2CCOCC2)nc2oc3c(Cl)cc(Cl)cc3c(=O)c2c1=O | 56% (inactive) | 1%
68 | O=C1c2ccccc2NC(c2ccc(O)cc2)N1/N=C/c1ccc(O)cc1 (stereo not drawn) | 71% (active) | 1%
69 | Cc1cc(C(=O)O)ccc1-n1c(C)ccc1C | 69% (inactive) | 49%

Row | Compound | inhibition (at 10 µM) | inhibition [1]
70 | COc1ccc2cc3c(N)nn(C(=O)Cc4ccc(Cl)cc4)c3nc2c1 | 37% (inactive) | 12%
71 | CCCC1=NN2C(=N)/C(=C\c3ccc(SCc4ccco4)o3)C(=O)N=C2S1 | 13% (inactive) | 17%
72 | Cc1cc(-c2nnc3sc(-c4ccc(Cl)cc4Cl)nn23)n[nH]1 | 32% (inactive) | 38%
73 | Oc1ccc(/C=N/n2c(-c3ccco3)csc2=Nc2cccnc2)c(O)c1 | 20% (inactive) | 18%
74 | COC(=O)c1c(NC(=O)Cc2cccs2)sc2c1CCCC2 | 41% (inactive) | 18%
75 | O=C1c2ccccc2C(=O)N1CCCc1nc2ccccc2c(=O)n1CCCn1ccnc1 | 61% (inactive) | 20%
76 | CCOC(=O)N1CCN(c2ccc(O)cc2)CC1 | 45% (inactive) | 34%
77 | COc1ccc(NC(=O)C(NC(=O)c2ccc(=O)[nH]c2)c2ccc(C)cc2)cc1 (stereo not drawn) | 52% (inactive) | 12%
78 | COC(=O)c1ccc2c(=O)n(CCCCCC(=O)NCc3ccc4c(c3)OCO4)c(=O)[nH]c2c1 | 68% (inactive) | 20%
79 | Cc1ccc(OCc2ccoc2C(=O)O)cc1C | 0% (inactive) | 8%
80 | Cc1nnc(Oc2ccccc2F)c2ccccc12 | 47% (inactive) | 38%
81 | CCC(=O)Oc1ccc(C(CC)C(CC)c2ccc(OC(=O)CC)cc2)cc1 (stereo not drawn) | 82% (active) | 83%
82 | O=C(O)C1Nc2c(O)cccc2C2C=CCC12 (stereo not drawn) | 0% (inactive) | 4%
83 | COc1cc2c(cc1O)C(Cc1ccc(O)cc1)NCC2 (stereo not drawn) | 72% (active) | 11%
84 | Cc1cc(Cl)ccc1OCC(=O)OC(C)C(=O)N(C)C (stereo not drawn) | 35% (inactive) | 12%
85 | Cc1ccsc1/C=C(\C(=O)c1ccc(OC(C)C)cc1)c1nc2ccccc2o1 | 34% (inactive) | 60%
86 | CCOc1ccc(Nc2oc(-c3ccccc3Cl)nc2C#N)cc1 | 25% (inactive) | 43%
87 | O=c1cc(O)c2c(=O)n(-c3ccccc3)c3c(c2o1)CCCCCC3 | 59% (inactive) | 2%
88 | CC1(C)Cc2c(sc3c4nnnn4c4nnnn4c23)CO1 | 23% (inactive) | 40%
89 | COc1cccc(-n2nnnc2SCC(=O)Nc2ccc(C(C)=O)cc2)c1 | 61% (inactive) | 51%
90 | COc1ccc(NC(=O)C(c2ccccc2)N(C)C(=O)c2ccc(=O)[nH]c2)cc1 (stereo not drawn) | 17% (inactive) | 56%
91 | N#Cc1ccc(-c2cccnc2)nc1SCC(=O)Nc1sc2c(c1C#N)CCC2 | 0% (inactive) | 10%
